In PubChem BioAssay AID1634 (National Center for Advancing Translational Sciences (NCATS), 2009):
The campaign covered roughly 260,000 compounds. About 150 (0.058%) were called active. The call rests on the fitted dose curve; in most records, active means well fitted inhibition curve with a large enough effect; inconclusive means small, poorly fitted or top-dose-only effect; inactive means no such curve, though single readings can be large or run the other way. For the sample, actives were picked, then their nearest neighbours and some compounds at random.

What follows are compounds tested against Pyruvate kinase PKM (Homo sapiens) (UniProt P14618) (assay: qHTS Assay for Inhibitors of Human Muscle isoform 2 Pyruvate Kinase). Settings: purified PKM2, ATP generation, Kinase-Glo luminescence; series mostly up to 57.5 µM.
Pyruvate kinase PKM (Homo sapiens), sequence (P14618 whole entry, looked up, canonical isoform): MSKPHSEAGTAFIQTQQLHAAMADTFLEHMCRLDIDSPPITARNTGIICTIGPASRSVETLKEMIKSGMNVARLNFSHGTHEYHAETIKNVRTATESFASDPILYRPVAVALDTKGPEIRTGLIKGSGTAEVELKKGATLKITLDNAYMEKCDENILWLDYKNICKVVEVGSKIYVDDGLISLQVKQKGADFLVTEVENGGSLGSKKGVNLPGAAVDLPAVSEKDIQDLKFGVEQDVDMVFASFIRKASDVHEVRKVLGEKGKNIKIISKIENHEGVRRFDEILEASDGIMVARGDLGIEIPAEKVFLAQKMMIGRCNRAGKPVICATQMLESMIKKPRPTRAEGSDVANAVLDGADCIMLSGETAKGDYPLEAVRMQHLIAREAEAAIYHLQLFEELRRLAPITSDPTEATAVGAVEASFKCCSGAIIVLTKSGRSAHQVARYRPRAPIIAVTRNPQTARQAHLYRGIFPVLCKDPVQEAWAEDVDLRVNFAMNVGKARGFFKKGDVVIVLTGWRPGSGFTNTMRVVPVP
Procedure: NIH Chemical Genomics Center [NCGC] Matthew G. Vander Heiden, M.D., Ph.D. [Harvard Medical School, 77 Avenue Louis Pasteur, Boston, MA 02115] […] ATP generation was detected in a coupled reaction by luciferase-mediated luminescence, an ATP-dependent process. […] The enzyme was assayed at an intermediate level of activity to screen for both inhibitors and activators.
NCGC Assay Protocol Summary: Three uL of substrate mix (at r.t.) in assay buffer (50 mM Imidazole pH7.2, 50 mM KCl, 7 mM MgCl2, 0.01% Tween 20, 0.05% BSA) was dispensed into white solid bottom 1,536 well microtiter plates so that the final concentrations of substrates in the assay were 0.1 mM ADP and 0.5 mM PEP. 23 nL of compound were delivered by a pin tool and 1 uL of enzyme mix in assay buffer (4 degree Celsius) was added. Plates were incubated at room temperature for 1 hour. Two uL of detection mix (Kinase-Glo, Promega; at 4 degree Celsius protected from light) was added and luminescence read by a ViewLux (Perkin Elmer) at 5 second exposure/plate. Data were normalized to the uninhibited and AC100 inhibition (no enzyme). To monitor activation, the first column contained a titration of the activator, NCGC00031955-01 (16-point 1:2 dilutions in duplicate starting at 57 uM) and the first 16 rows of column 4 contained 57 uM of NCGC00031955-01.
Further: nearly all actives have a fitted effect of over 60% in size.
Potency means the concentration at half of the fitted maximal effect.

Potency, active:
COc1ccc(-c2cn3ccc(C)cc3n2)cc1 12.6 µM
Cc1ccnc(NC(=O)c2ccoc2C)c1 14.1 µM
O=C(Oc1ccc(-c2nc(-c3ccccn3)no2)cc1)c1ccccc1 14.1 µM

Potency, inactive:
N#Cc1nc(Cc2ccccc2)oc1NCCc1ccccc1
CCCc1nc(N2CCN(C)CC2)c2sc(=S)n(-c3ccccc3)c2n1
COc1cccc(NC(=O)CSc2nnc(Cc3ccc(OC)c(OC)c3)o2)c1
COc1ccc(C(=O)NC(=S)Nc2ccc(Cl)cn2)cc1OC
Cc1ccc(NN=Nc2nc3c([nH]2)c(=O)n(C)c(=O)n3C)cc1
CCc1nnc(NS(=O)(=O)c2ccc(NS(=O)(=O)c3ccccc3)cc2)s1
COC(=O)c1cc2c(N)c(C(=O)c3ccc(Cl)cc3)sc2nc1C(OC)OC
CN(C(=O)COC(=O)c1cc(-c2ccco2)nc2ccccc12)C1CCS(=O)(=O)C1 (stereo unspecified)
CCCc1nc2ccccc2c(=O)n1/N=C/c1ccc(O)c(O)c1
O=C(NCc1cccs1)C1CCN(S(=O)(=O)c2ccc(Cl)cc2)CC1
COc1ccc(-c2nnn(CC(=O)N(CCO)C(C(=O)NC3CCCC3)c3ccc(F)cc3)n2)cc1 (stereo unspecified)
Fc1ccccc1CNC(=S)Nc1ccc(Cl)cc1
O=C(CSc1ccc(-c2ccco2)nn1)Nc1cccc(F)c1
COC(=O)[C@@]1(Cc2ccccc2)[C@H]2c3cc(C(=O)N4CCCC4)n(Cc4ccc(C)o4)c3C[C@H]2CN1C(=O)c1ccccc1
S=c1[nH]nc(-c2cccs2)n1/N=C/c1cn(-c2ccccc2)nc1-c1ccc(Cl)cc1
Oc1ccccc1N1CCN(c2ncnc3sc(-c4ccccc4)cc23)CC1
O=S(=O)(Nc1nccs1)c1ccc2c(c1)OCCO2
CCOc1cc(/C=N/O)ccc1OCc1ccccc1F
COc1ccc(SC[C@H](Cc2ccccc2)N2CCN(CCc3ccccc3)CCC2=O)cc1
O=C(Cn1nc(CNc2ccc(Cl)cc2)[n+]2c1CCCCC2)c1ccc(Cl)cc1
O=[N+]([O-])c1ccccc1Nc1ccc(O)cc1
O=C(Cn1c(COc2ccccc2)nc2ccccc21)Nc1cc(Cl)c(Cl)cc1Cl
CC1CC(c2ccccc2)n2nc(NC(=O)c3cccs3)nc2N1 (stereo unspecified)
O=C(NCc1ccccn1)c1c(O)c2c([nH]c1=O)CCCC2
Nc1nc(SCC(=O)N2CCN(S(=O)(=O)c3ccc(Cl)cc3)CC2)n[nH]1
Cc1ccc(S(=O)(=O)c2c(N)n(C)c3nc4ccccc4nc23)cc1
O=C(CN1CCN(S(=O)(=O)c2ccc(F)cc2)CC1)NC1CC1
Cc1ccc(C(=O)Cn2cc([N+](=O)[O-])nc2C)cc1
O=c1c2ccccc2nnn1CSc1nnnn1-c1ccccc1
CN(C(=O)CSc1nnc(N)s1)c1c(N)n(Cc2ccccc2)c(=O)[nH]c1=O
Cc1ccc(NS(=O)(=O)c2ccc3c(c2)oc(=O)n3C)c(C)c1
O=[N+]([O-])c1cc(Br)c(O)c(/C=N/Nc2nc3ccccc3s2)c1
CSC1=NCCN1C(=O)Cc1cccc2ccccc12
Nc1cccc(S(=O)(=O)Nc2ccc(SC(F)F)cc2)c1
CSc1nc2ccc(S(=O)(=O)N3CCc4ccccc43)cc2s1
Cc1ccnc(Nc2nc3ccccc3s2)n1
O=c1cc(CO)oc(C(Nc2cccc(C(F)(F)F)c2)c2ccccn2)c1O (stereo unspecified)
COc1ccc2[nH]c3c(=O)n(Cc4ccco4)cnc3c2c1
CCOC(=O)c1cnc(SCC(=O)Nc2cccc(OC)c2)nc1N
O=C(Nc1ccc(Br)c2cccnc12)c1ccc(Cn2cc([N+](=O)[O-])cn2)o1
NC(=O)COC(=O)/C=C/c1ccc2ccccc2n1
CC(C)CCn1cnc2c1c(=O)n(CC(=O)NC(N)=O)c(=O)n2Cc1ccccc1
COc1ccc(C2CC(c3ccc([N+](=O)[O-])cc3)=NN2C(C)=O)cc1 (stereo unspecified)
CNC(=O)COc1ccc(S(=O)(=O)Nc2ccccc2)cc1
CCOc1ccc(S(=O)(=O)Nc2nc3cc(OC)ccc3s2)cc1
Cc1ccc(CCC(=O)Nc2ncc(Cc3cc(Cl)ccc3Cl)s2)o1
Cc1ccc(S(=O)(=O)N2CCN(Cc3cccc(C)c3O)CC2)cc1
Cc1ccc(CNC(=O)C2CCCN2C(=O)NCc2ccccc2)cc1 (stereo unspecified)
O=S(=O)(c1ccc(Br)cc1)n1ccc2ccccc21
O=C(CSc1nnc(-c2ccc(NS(=O)(=O)c3ccccc3)cc2)o1)NCC1CCCO1 (stereo unspecified)
Cc1ccc(-c2nc(SCC(=O)Nc3ccccc3OC(F)F)c3c(C)c(C(=O)O)sc3n2)cc1
COc1c(O)ccc2c1CN1CCc3cc4c(cc3C1C2)OCO4 (stereo unspecified)
Cc1cnc(C(=O)N2CCCC(C(=O)c3ccc(C(F)(F)F)cc3)C2)cn1 (stereo unspecified)
O=S(=O)(c1ccc2ccccc2c1)N1CCN(S(=O)(=O)N2CCOCC2)CC1
O=C(NCc1cccs1)C1CCN(S(=O)(=O)c2ccc3c(c2)OCCO3)CC1
O=C(/C=C/c1ccc(Cl)cc1Cl)c1cccnc1
C(=N\N1CCN(c2ccccn2)CC1)/C1=C(N2CCOCC2)C(=C/c2ccccc2)/CC1
O=C(Nc1ccccc1)c1nnsc1S(=O)(=O)c1ccc(Cl)cc1
CCOC(=O)c1c(C)oc2cc(Br)c(OCC(N)=O)cc12
O=C(CCC(=O)n1ncc2ccccc21)NCc1ccccc1Cl
Cc1ccc(O)c(CNc2nc3ccccc3[nH]2)c1
Cc1coc2c(O)cc3c(c12)OC1(N2CCCCC2)C(=O)NCCCC31 (stereo unspecified)
COc1ccc(OC)c(Nc2nc(-c3ccc(O)c(O)c3)cs2)c1
CS(=O)(=O)Nc1cccc(C2=NN(S(=O)(=O)c3ccccc3)C(c3cccs3)C2)c1 (stereo unspecified)
COc1ccccc1C(=O)N/C(=C/c1ccco1)C(=O)Nc1ccc(C(=O)O)cc1
CCOc1cccc2c1OC1(CCCCC1)N1N=C(c3cccnc3)CC21 (stereo unspecified)
Cn1c(-c2ccc(F)cc2)cnc1SCC(=O)NCc1ccco1
O=C(c1ccc(-c2ccccc2)cc1)C1CCCN(C(=O)c2cncs2)C1 (stereo unspecified)
O=S(=O)(c1ccc(F)cc1)N1CCN(C(=S)NC2CCCC2)CC1
O=c1cc(Cn2nnc(-c3ccc(Cl)cc3)n2)nc2sccn12
Nc1ccccc1Sc1cc(Cl)nnc1Cl
COc1ccccc1C(=O)NCc1nnc(SC(C)C(=O)Nc2nccs2)n1C (stereo unspecified)
O=C(Cc1cccs1)Nc1nnc(SCc2ccc(F)cc2)s1
Cn1c2ccccc2c(=O)c2c(=O)n(Cc3ccco3)c(COc3ccccc3)nc21
CC(=O)Nc1cccc(OCC(=O)/C=C2\N(C)c3ccccc3C2(C)C)c1
O=S(=O)(c1ccc(F)cc1)N1CCN(C(=S)NCc2ccco2)CC1
COc1ccccc1-n1cnc2cc(NS(=O)(=O)c3ccccc3)ccc21
Cc1ccc2nc(C)cc(N/N=C/c3ccc(F)cc3)c2c1
CCN(/N=C/c1ccccc1)c1cc(=O)n(C)c(=O)[nH]1
O=C(N/N=C/c1ccc(O)c(O)c1)C1c2ccccc2Oc2ccccc21
Cc1ccc(N(C(=O)c2ccc(CN3CCOCC3)o2)C(C(=O)NCCC(C)C)c2cccs2)c(C)c1 (stereo unspecified)
CN(C)N=Nc1ccc2nc[nH]c2c1
O=C(NC1=NCCS1)[C@H](Cc1ccccc1)N1C(=O)c2ccccc2C1=O
COc1ccc(-c2nnc(SC(C)C#N)o2)cc1 (stereo unspecified)
N/C(=N\S(=O)(=O)c1cc(C(F)(F)F)cc(C(F)(F)F)c1)c1cccs1
O=S(=O)(c1ccc(Br)cc1)c1nc(-c2ccccc2)oc1NCc1cccnc1
CC(C)(C)c1ccc(C(=O)NCCn2c(N)c(C#N)c3nc4ccccc4nc32)cc1
CN(C)/C=C1\C=C(c2ccccc2)OC1=O
O=C(COC(=O)CCC(=O)c1cccs1)NCc1ccco1
Cc1nnc(SCC2=C(C(=O)O)N3C(=O)C(NC(=O)Cn4nc(C)c(Cl)c4C)C3SC2)s1 (stereo unspecified)
CC1=C(C)CC2C(=O)N(c3cccc4ccccc34)C(=O)C2C1 (stereo unspecified)
CCS(=O)(=O)Nc1ccc(C2=NN(C(C)=O)C(c3cccs3)C2)cc1 (stereo unspecified)
Oc1ccc2nc(Cc3ccccc3)[nH]c2c1
O=C(CCC(=O)N1CCN(S(=O)(=O)c2ccccc2)CC1)NC1CCCc2ccccc21 (stereo unspecified)
Cc1ccc(OS(=O)Nc2cccc3nccnc23)cc1 (stereo unspecified)
O=c1cc(CO)oc(C(Nc2cccc([N+](=O)[O-])c2)c2ccccn2)c1O (stereo unspecified)
C=CCN(C(=O)Nc1ccc2oc(C)nc2c1)c1ccccc1
Cc1cc(C)c(C#N)c(SCc2ccc3c(c2)OCO3)n1
Cn1c(SCC(=O)Nc2cccc(O)c2)nnc1-c1ccc(S(=O)(=O)N2CCOCC2)cc1
CC(C)NC(=O)CCCn1c(=S)[nH]c2cc3c(cc2c1=O)OCO3
Cc1ccc(-n2nc(-c3ccco3)cc2C(=O)NCc2cccnc2)cc1
COC(=O)c1[nH]c2ccccc2c1NS(=O)(=O)c1ccc(OC)cc1OC
COC(=O)c1[nH]c2ccccc2c1NC(=O)CN1CCCc2ccccc21
